Our source for the outcome and AC50 values is PubChem BioAssay (NCATS).

Each structure is given as a SMILES string. For some of these results: Measured potencies and affinities stand elsewhere. Calls of active or inactive are those of the source. The call rests on the fitted dose curve.

The conditions of the first test: Ebola virus entry assay, green fluorescence channel.
Turning to `CCC1=C(C)CN(C(=O)NCCc2ccc(S(=O)(=O)NC(=O)NC3CCC(C)CC3)cc2)C1=O` (stereo not drawn), the result was inactive.

With `CO[C@H]1C[C@@H]2CC[C@@H](C)[C@@](O)(O2)C(=O)C(=O)N2CCCC[C@@H]2C(=O)O[C@H]([C@@H](C)C[C@@H]2CC[C@H](O)[C@H](OC)C2)CC(=O)[C@H](C)C=C(C)[C@@H](O)[C@@H](OC)C(=O)[C@H](C)C[C@H](C)C=CC=CC=C1C`, the compound was classed as inactive.

Consider `CCOC(=O)C1=C(COCCN)NC(C)=C(C(=O)OC)C1c1ccccc1Cl` (stereo not drawn), for which the outcome was inactive.

For `CO[C@@]1(NC(=O)Cc2cccs2)C(=O)N2C(C(=O)O)=C(COC(N)=O)CS[C@@H]21`, the call was inactive.

As to `CN=C1CN(O)C(c2ccccc2)=c2cc(Cl)ccc2=N1`, the call was inactive.

As for `NC[C@H]1O[C@H](O[C@H]2[C@H](O)[C@@H](O[C@H]3O[C@H](CO)[C@@H](O)[C@H](N)[C@H]3O)[C@H](N)C[C@@H]2N)[C@H](O)[C@@H](O)[C@@H]1O`, the compound was classed as inactive.

On to `Nc1ccn([C@@H]2CS[C@H](CO)O2)c(=O)n1`, for which the compound was called inactive.

`CN1C[C@H](C(=O)N[C@]2(C)O[C@@]3(O)[C@@H]4CCCN4C(=O)[C@H](Cc4ccccc4)N3C2=O)C=C2c3cccc4[nH]cc(c34)C[C@H]21`: the call was inactive.

As to `CN1CCN(CCC=C2c3ccccc3Sc3ccc(S(=O)(=O)N(C)C)cc32)CC1`, the call was inactive.

`NC(=O)CC[C@@H]1NC(=O)[C@H](Cc2ccccc2)NC(=O)[C@H](Cc2ccc(O)cc2)NC(=O)[C@@H](N)CSSC[C@@H](C(=O)N2CCC[C@H]2C(=O)N[C@@H](CCCN=C(N)N)C(=O)NCC(N)=O)NC(=O)[C@H](CC(N)=O)NC1=O`: the compound was called inactive.

Take `COc1ccc2c(c1)C13CCCC[C@@H]1C(C2)N(C)CC3` (stereo partly drawn): the outcome was inactive.

For the compound `Nc1nc2[nH]cc(CCc3ccc(C(=O)N[C@@H](CCC(=O)O)C(=O)O)cc3)c2c(=O)[nH]1`, the result was inactive.

Regarding `Nc1nc(/C(=C/CC(=O)O)C(=O)N[C@@H]2C(=O)N3C(C(=O)O)=CCS[C@H]23)cs1`, the result was inactive.

Regarding `O=P1(N(CCCl)CCCl)NCCCO1` (stereo not drawn), the result was inactive.

Consider `C[C@](O)(CS(=O)(=O)c1ccc(F)cc1)C(=O)Nc1ccc(C#N)c(C(F)(F)F)c1`, for which the result was inactive.

For `CC(O)(P(=O)(O)O)P(=O)(O)O`, the result was inactive.

Regarding `COc1cc([C@@H]2c3cc4c(cc3[C@@H](O[C@@H]3O[C@@H]5CO[C@@H](C)O[C@H]5[C@H](O)[C@H]3O)[C@H]3COC(=O)[C@H]23)OCO4)cc(OC)c1O`, the outcome was inactive.

`O=c1[nH]c(=O)n([C@H]2C[C@H](O)[C@@H](CO)O2)cc1F`: the compound was classed as inactive.

In the case of `CCCCCN(C)CCC(O)(P(=O)(O)O)P(=O)(O)O`, the compound was classed as inactive.

For the compound `CN(C)CCOc1ccc(/C(=C(/CCCl)c2ccccc2)c2ccccc2)cc1`, the compound was called inactive.

Consider `O=C1CN=C(c2ccccc2)c2cc([N+](=O)[O-])ccc2N1`, for which the compound was called inactive.

In the case of `CCCc1nc(C(C)(C)O)c(C(=O)OCc2oc(=O)oc2C)n1Cc1ccc(-c2ccccc2-c2nn[nH]n2)cc1`, the compound was called inactive.

On to `CCOc1cc(CC(=O)N[C@@H](CC(C)C)c2ccccc2N2CCCCC2)ccc1C(=O)O`, for which the call was inactive.

Turning to `CCOC(=O)[C@H](CCc1ccccc1)N[C@@H](C)C(=O)N1[C@H](C(=O)O)C[C@H]2CCCC[C@@H]21`, the outcome was inactive.

For `CCCC(C)(COC(N)=O)COC(N)=O`, the result was inactive.

For the compound `C[C@@H]1O[C@@H](O[C@H]2CC[C@@]3(C)[C@H](CC[C@@H]4[C@H]3C[C@@H](O)[C@]3(C)[C@@H](C5=CC(=O)OC5)CC[C@]43O)C2)C[C@H](O)[C@@H]1O[C@H]1C[C@H](O)[C@H](O[C@H]2C[C@H](O)[C@@H](O)[C@@H](C)O2)[C@H](C)O1` (stereo in doubt), the outcome was inactive.

On to `CN1[C@@H]2CC[C@H]1CC(OC(c1ccccc1)c1ccccc1)C2` (stereo partly drawn), for which the compound was classed as inactive.

For the compound `CC1(C)S[C@@H]2[C@H](NC(=O)[C@H](N)c3ccc(O)cc3)C(=O)N2[C@H]1C(=O)O`, the call was inactive.

With `Cc1onc(-c2ccccc2)c1C(=O)N[C@@H]1C(=O)N2[C@@H](C(=O)O)C(C)(C)S[C@@H]12`, the compound was classed as inactive.

On to `CC(C)C[C@H]1C(=O)N2CCC[C@H]2[C@]2(O)O[C@](NC(=O)[C@@H]3C=C4c5cccc6[nH]c(Br)c(c56)C[C@H]4N(C)C3)(C(C)C)C(=O)N12`, for which the compound was called inactive.

Regarding `CSCC[C@H](NC(=O)[C@H](Cc1ccc(OS(=O)(=O)O)cc1)NC(=O)[C@@H](N)CC(=O)O)C(=O)NCC(=O)N[C@@H](Cc1c[nH]c2ccccc12)C(=O)N[C@@H](CCSC)C(=O)N[C@@H](CC(=O)O)C(=O)N[C@@H](Cc1ccccc1)C(N)=O`, the compound was classed as inactive.

The conditions of a further test: Ebola virus entry assay, ratio channel readout.
`CCC1=C(C)CN(C(=O)NCCc2ccc(S(=O)(=O)NC(=O)NC3CCC(C)CC3)cc2)C1=O` (stereo not drawn): the result was inactive.

In the case of `CO[C@H]1C[C@@H]2CC[C@@H](C)[C@@](O)(O2)C(=O)C(=O)N2CCCC[C@@H]2C(=O)O[C@H]([C@@H](C)C[C@@H]2CC[C@H](O)[C@H](OC)C2)CC(=O)[C@H](C)C=C(C)[C@@H](O)[C@@H](OC)C(=O)[C@H](C)C[C@H](C)C=CC=CC=C1C`, the outcome was inactive.

As for `CCOC(=O)C1=C(COCCN)NC(C)=C(C(=O)OC)C1c1ccccc1Cl` (stereo not drawn), the result was inactive.

Regarding `CO[C@@]1(NC(=O)Cc2cccs2)C(=O)N2C(C(=O)O)=C(COC(N)=O)CS[C@@H]21`, the result was inactive.

With `CN=C1CN(O)C(c2ccccc2)=c2cc(Cl)ccc2=N1`, the outcome was inactive.

Consider `NC(=O)COCCN1CCN(C(c2ccccc2)c2ccc(Cl)cc2)CC1` (stereo not drawn), for which the result was inactive.

`Nc1ccn([C@@H]2CS[C@H](CO)O2)c(=O)n1`: the result was inactive.

As for `CN1C[C@H](C(=O)N[C@]2(C)O[C@@]3(O)[C@@H]4CCCN4C(=O)[C@H](Cc4ccccc4)N3C2=O)C=C2c3cccc4[nH]cc(c34)C[C@H]21`, the result was inactive.

Take `CC(=O)S[C@@H]1CC2=CC(=O)CC[C@]2(C)[C@H]2CC[C@@]3(C)[C@@H](CC[C@@]34CCC(=O)O4)[C@H]12`: the outcome was inactive.

`C[C@H](CS)C(=O)N1CCC[C@H]1C(=O)O`: the outcome was inactive.

For `CN1CCN(CCC=C2c3ccccc3Sc3ccc(S(=O)(=O)N(C)C)cc32)CC1`, the AC50 is 4.47 µM (active).

Turning to `COc1ccc2c(c1)C13CCCC[C@@H]1C(C2)N(C)CC3` (stereo partly drawn), the outcome was inactive.

As to `Nc1nc2[nH]cc(CCc3ccc(C(=O)N[C@@H](CCC(=O)O)C(=O)O)cc3)c2c(=O)[nH]1`, the outcome was inactive.

As to `CC(C=CC1=C(C)CCCC1(C)C)=CC=CC(C)=CC(=O)O`, the outcome was inactive.

Turning to `Nc1nc(/C(=C/CC(=O)O)C(=O)N[C@@H]2C(=O)N3C(C(=O)O)=CCS[C@H]23)cs1`, the result was inactive.

As for `C[C@](O)(CS(=O)(=O)c1ccc(F)cc1)C(=O)Nc1ccc(C#N)c(C(F)(F)F)c1`, the result was inactive.

Take `N[C@@H](Cc1cc(I)c(Oc2ccc(O)c(I)c2)c(I)c1)C(=O)O`: the outcome was inactive.

As for `CN(C)CCOc1ccc(/C(=C(/CCCl)c2ccccc2)c2ccccc2)cc1`, the result was inactive.

As to `O=C1[O][Bi][O]c2ccccc21`, the result was inactive.

Regarding `O=C1CN=C(c2ccccc2)c2cc([N+](=O)[O-])ccc2N1`, the outcome was inactive.

For the compound `CCOc1cc(CC(=O)N[C@@H](CC(C)C)c2ccccc2N2CCCCC2)ccc1C(=O)O`, the result was inactive.

Take `CCOC(=O)[C@H](CCc1ccccc1)N[C@@H](C)C(=O)N1[C@H](C(=O)O)C[C@H]2CCCC[C@@H]21`: the result was inactive.

On to `CCCC(C)(COC(N)=O)COC(N)=O`, for which the outcome was inactive.

On to `COc1cccc2c1C(=O)c1c(O)c3c(c(O)c1C2=O)C[C@@](O)(C(C)=O)C[C@H]3O[C@H]1C[C@H](N)[C@H](O)[C@H](C)O1`, for which the AC50 was 5.63 µM (active).

For `C[C@@H]1O[C@@H](O[C@H]2CC[C@@]3(C)[C@H](CC[C@@H]4[C@H]3C[C@@H](O)[C@]3(C)[C@@H](C5=CC(=O)OC5)CC[C@]43O)C2)C[C@H](O)[C@@H]1O[C@H]1C[C@H](O)[C@H](O[C@H]2C[C@H](O)[C@@H](O)[C@@H](C)O2)[C@H](C)O1` (stereo in doubt), the outcome was inactive.

With `CN1[C@@H]2CC[C@H]1CC(OC(c1ccccc1)c1ccccc1)C2` (stereo partly drawn), the AC50 is 3.55 µM (active).

Turning to `CC(C)C[C@H]1C(=O)N2CCC[C@H]2[C@]2(O)O[C@](NC(=O)[C@@H]3C=C4c5cccc6[nH]c(Br)c(c56)C[C@H]4N(C)C3)(C(C)C)C(=O)N12`, the outcome was inactive.

A word on the AC50: it is the midpoint of the concentration-response curve, whichever way the signal moves.
